Measured values from PubChem BioAssay AID493194 (Broad Institute, 2011).
Entries with a potency or affinity are not part of this list. Inconclusive results are not listed. Active and inactive are the calls of the source.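 How the source made its calls: active means a valid curve of falling signal whose half-effect concentration is at most ten times the top tested dose; inconclusive means flat curve at 30 to 70% inhibition, or poor fit; inactive means signal rise, flat within 30%, or potency beyond limit.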

target: Scavenger receptor class B member 1 (Mus musculus) (UniProt Q61009); test: inhibitors of SR-BI mediated HDL lipid uptake, dose response, ldlA[mSR-BI] cells, fluorescence, cherry pick (AID 493194); details: CHO ldlA[mSR-BI] DiI-HDL uptake fluorescence, 3 h; series mostly up to 35 µM; activity change, negative = inhibition: at the top concentration;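 further: CHO cells lacking LDL receptor and overexpressing mouse SR-BI; cellular uptake of fluorescently labeled HDL measured as cell fluorescence; 0% = median of neutral control wells and -100% = median of positive control wells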
Sequence (Q61009 whole entry, looked up): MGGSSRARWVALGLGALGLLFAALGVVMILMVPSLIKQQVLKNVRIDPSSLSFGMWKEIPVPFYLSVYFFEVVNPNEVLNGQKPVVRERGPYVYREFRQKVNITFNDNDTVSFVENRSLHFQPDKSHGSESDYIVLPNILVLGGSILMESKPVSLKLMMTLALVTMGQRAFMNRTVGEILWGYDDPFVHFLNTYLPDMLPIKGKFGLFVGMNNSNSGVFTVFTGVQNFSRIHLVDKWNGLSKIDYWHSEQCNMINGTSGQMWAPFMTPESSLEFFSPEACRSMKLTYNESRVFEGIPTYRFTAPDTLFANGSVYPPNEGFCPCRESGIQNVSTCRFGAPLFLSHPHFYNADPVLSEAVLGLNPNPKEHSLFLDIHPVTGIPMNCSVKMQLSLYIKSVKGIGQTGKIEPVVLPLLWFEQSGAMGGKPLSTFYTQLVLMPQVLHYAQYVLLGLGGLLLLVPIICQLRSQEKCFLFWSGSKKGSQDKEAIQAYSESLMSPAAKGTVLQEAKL

Activity change, negative = inhibition, inactive:
COc1ccc(CCn2c(C)cc(C(=O)CSc3nc(N)cc(=O)[nH]3)c2C)cc1 -10.1%
Cc1c(Cl)cccc1S(=O)(=O)N1CCC(C(=O)NNC(=O)C2CC2)CC1 -7.02%
COc1ccccc1CCc1nnc(CCC(=O)N(C)Cc2cccc3cnccc23)o1 -20.7%
COc1ccc(-c2nnc(SCC(=O)Nc3ncc(C(F)(F)F)cc3Cl)n2CC(C)C)cc1 -12.1%
COc1ccc(N2CCN(C(=O)c3cc(=O)[nH]c4ccccc34)CC2)cc1 -23.9%
COc1ccc(N(CC(=O)NC2CCCC2)C(=O)Cn2nnc(-c3ccc(OC)c(OC)c3)n2)cc1 -9.87%
COC(=O)c1ccc(C(=O)Nc2nc3cc(N)c(C)cc3s2)cc1 -23.6%
Cc1cc(C)nc(N2CCC(C(=O)N3CCN(c4cc(Cl)ccc4C)CC3)CC2)n1 -16.4%
Cc1cccc(NC(=O)N2C3CCCC2CC(NC(=O)C(C)(C)C)C3)c1 (stereo not drawn) 44.3%
Cc1cccc(NC(=O)C2(C)CC3c4ccccc4C2c2ccccc23)c1C (stereo not drawn) 29.8%
O=C(Nc1ccn(Cc2c(F)c(F)c(F)c(F)c2F)n1)c1ccc(COc2ccccc2Cl)cc1 57.4%
COc1ccc(C2c3sc(=O)[nH]c3SC3C4CCC(C4)C23)cc1OC (stereo not drawn) -8.15%
O=C(Nc1cccc(-c2csc(Nc3ccc(Cl)cc3)n2)c1)c1cccc(C(F)(F)F)c1 -46.5%
COc1ccccc1C(=O)NCCn1cc(SCC(=O)Nc2nnc(C)s2)c2ccccc21 -22.6%
CC(C)OC(=O)c1cccc(C(=O)Nc2cccc(NC(=O)c3cccc(C(=O)OC(C)C)n3)n2)n1 4.41%
COC(=O)C1C(=O)c2c([nH]c(C(=O)OC3CCCC3C)c2C)CC1C (stereo not drawn) 10.7%
CCOC(=O)c1cccc(NC(=O)Nc2cc(OC)ccc2OC)c1 -21.1%
Cc1cc(CN(C)C(=O)C2CCC(=O)N(CCc3cccc(F)c3)C2)on1 (stereo not drawn) -5.46%
COC(=O)[C@@]1(Cc2ccc(F)cc2)[C@H]2c3cc(C(=O)N4CCCC4)n(CCCNc4ncc(C(F)(F)F)cc4Cl)c3C[C@H]2CN1C(=O)c1ccccc1 22.1%
COc1ccc(CCNC(=O)CCC(=O)N2CC(C)Oc3ccc(Cl)cc32)cc1OC (stereo not drawn) -10.9%
CCCCN(Cc1ccccc1)c1ncnc2nc[nH]c12 25.3%
COc1ccc(CCC(=O)Nc2ccc(-c3noc(-c4ccc(OC)c(OC)c4)n3)cc2)cc1 -4.83%
Cc1cc(C)cc(NC(=O)CCc2c(C)nn(-c3ccc(N4CCCCC4)nn3)c2C)c1 -21.4%
COc1ccc(CCNC(=O)c2ccc3c(c2)N(Cc2ccc(C)cc2)CCS3)cc1OC 4.2%
Cc1c(C(=O)Nc2cccc(Cl)c2)c2ccccn2c1CCc1ccncc1 1.1%
Cc1ccc(-c2cc(-c3ccc(C)cc3O)[nH]n2)cc1 -5.14%
O=C(N[C@@H]1C/C=C\C[C@@H](CC(=O)N(CCO)Cc2ccccc2)C(=O)NCCOC1=O)OCC1c2ccccc2-c2ccccc21 -31.4%
CC[C@H](C)[C@H](NC(=O)c1ccc(Cl)cc1)C(=O)OCC(=O)c1ccc2c(c1)NC(=O)CO2 -32%
COc1ccc(-c2nnn(CC(=O)N(CC(=O)NC3CCCC3)c3cccc(C)c3)n2)cc1OC -20.7%
NC(=O)c1cc(-c2ccccc2)sc1NC(=O)CN1CCCCC1 24.3%
CCCC(=O)Nc1ccc(Cl)c(NC(=O)c2ccc(Br)o2)c1 -19.4%
Cc1ccc(-c2nnc(N3CCC(C)CC3)c3ccccc23)cc1C -45.3%
COc1ccc(OC[C@@H](O)CNC(=O)c2cccc3c2C(=O)c2ccc(-c4ccc(F)cc4OCc4ccccc4)cc2S3(=O)=O)cc1 -1.68%
CN(C(=O)COC(=O)CCc1c[nH]c2ccccc12)c1ccccc1 66.7%
O=C(NNc1c(F)c(F)cc(F)c1F)C1CCN(S(=O)(=O)c2ccccc2F)CC1 -3.65%
CC(=O)c1ccc(-c2ccc(C(=O)Nc3nc(-c4ccccn4)cs3)o2)cc1 -23.5%
CC1Cc2ccccc2N1C(=O)Cn1nnc(-c2ccccc2NC(=O)C2CCC2)n1 (stereo not drawn) -10.8%
COc1cc(/C=C/C(=O)Nc2cccc(S(=O)(=O)NC3=NCCCCC3)c2)ccc1OCC#N -16.7%
